Measured values from PubChem BioAssay AID624040 (The Scripps Research Institute Molecular Screening Center, 2012).
Screen size: about 360,000 compounds; about 2,100 (0.58%) were called active.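 Rule for the calls: active = inhibition above a per-plate cutoff, the mean of that plate's test compounds plus 3 SD (cut at about 27% in these data); inactive = the rest.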 Only a selection was taken, and actives are over-represented in it overall.

These compounds were tested against Muscarinic acetylcholine receptor M5 (Homo sapiens) (UniProt P08912) (assay: CHRM5 blockers of acetylcholine calcium response – CHO cells, Fluo-8 calcium fluorescence, primary screen (AID 624040;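 note: 0% = acetylcholine EC80 with DMSO and 100% = DMSO without agonist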)). Details: CHO-hM5 cells, ACh EC80, at 3 µM, active compounds read high.
Muscarinic acetylcholine receptor M5 (Homo sapiens), sequence (P08912 whole entry, looked up): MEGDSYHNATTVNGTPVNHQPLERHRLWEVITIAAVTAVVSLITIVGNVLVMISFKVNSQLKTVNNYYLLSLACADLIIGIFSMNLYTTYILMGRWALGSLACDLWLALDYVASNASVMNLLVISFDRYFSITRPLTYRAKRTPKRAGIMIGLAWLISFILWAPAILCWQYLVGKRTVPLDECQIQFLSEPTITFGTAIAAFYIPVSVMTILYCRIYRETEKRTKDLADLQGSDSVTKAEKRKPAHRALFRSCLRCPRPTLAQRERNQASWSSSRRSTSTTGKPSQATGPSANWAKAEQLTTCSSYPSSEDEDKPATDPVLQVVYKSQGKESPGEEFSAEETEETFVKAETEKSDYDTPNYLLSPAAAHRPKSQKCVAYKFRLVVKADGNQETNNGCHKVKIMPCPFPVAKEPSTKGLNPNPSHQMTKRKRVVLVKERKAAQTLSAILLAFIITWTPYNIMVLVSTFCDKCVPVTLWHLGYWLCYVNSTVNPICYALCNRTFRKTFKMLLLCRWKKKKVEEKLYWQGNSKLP
Cc1ccc(-c2cnc(C(O)c3cccc(C)c3C)[nH]2)cc1 (stereo not given) was tested, and the inhibition was -3.72% (inactive).
COCCn1c(C)cc(C(=O)CSc2nc3ccccc3c(=O)n2C(C)COC)c1C (stereo not given) was tested, and the inhibition was 9.46% (inactive).
In the case of CCCn1nc(NC(=O)C(C)C)c2cc3cc(OC)ccc3nc21, the inhibition is reported as 14.6% (inactive).
For O=C1CS(=O)CN1c1ccc(Oc2ccccc2)cc1 (stereo not given), the inhibition was -0.11% (inactive).
In the case of CC(C)(C)c1cc2cccnc2n1Cc1cccc(F)c1, the inhibition is reported as -7.37% (inactive).
CCOc1ccc(CN2CCNC(=O)C2CC(=O)NCCCC2CCCC2)cc1 (stereo not given) was tested, and the inhibition was 9.04% (inactive).
In the case of O=C(CCc1ccc(S(=O)(=O)N2CCOCC2)cc1)NN=C1CCCCCCC1, the inhibition is reported as -2.08% (inactive).
With COc1cccc(OCC(=O)NCCS(=O)(=O)N2CCN(c3ccccc3)CC2)c1 the inhibition was -6.65% (inactive).
For CC(C)N(Cc1nc(-c2ccc3c(c2)OCO3)no1)CC1CCC(=O)N1 (stereo not given), the inhibition was 16% (inactive).
With OC[C@@H]1CN(Cc2ccc(F)cc2)C[C@H](n2cnc3c(NC4CCCC4)ncnc32)O1 the inhibition was 4.45% (inactive).
In the case of OC[C@@H]1CN(C2CCCC2)C[C@H](n2cnc3c(NC4CCC4)ncnc32)O1, the inhibition is reported as 9.41% (inactive).
OC[C@@H]1CN(Cc2ccc(-c3ccccc3)cc2)C[C@H](n2cnc3c(NC4CCCC4)ncnc32)O1 was tested, and the inhibition was 31.4% (active).
In the case of O=C(NNC(=S)Nc1ccccc1)c1cccc(S(=O)(=O)N2CCOCC2)c1, the inhibition is reported as -3.26% (inactive).
In the case of Cc1ccc(C(=O)NCC(=O)OCC(=O)NC2CCCCCCC2)cc1, the inhibition is reported as 7.24% (inactive).
Cc1cccc(CSc2nc3c(c(=O)n2C)SCC3)c1 was tested, and the inhibition was 36.1% (active).
In the case of COCCn1c(SCC(=O)Nc2ccc(F)cc2F)nc2c(c1=O)SCC2, the inhibition is reported as -2.37% (inactive).
For COCCn1c(SCC(=O)Nc2ccccc2F)nc2c(c1=O)SCC2, the inhibition was -1.26% (inactive).
In the case of CN(CCCNC(=O)CN1C(=O)CC(C)(C)S(=O)(=O)c2ccccc21)C1CCCCC1, the inhibition is reported as 3.09% (inactive).
In the case of CC1(C)C2CC=C(/C=N/NC(=O)C3CC3)C1C2 (stereo not given), the inhibition is reported as -4.33% (inactive).
COc1cc(C(=O)N2CCN(S(=O)(=O)c3ccc(C(C)C)cc3)CC2)ccc1OCC(=O)N1CCOCC1 was tested, and the inhibition was -6.27% (inactive).
C=C(C)c1cccc(C(C)(C)NC(=O)NC2CCCC2)c1 was tested, and the inhibition was -4.91% (inactive).
For C=C(C)c1cccc(C(C)(C)NC(=O)N2CCN(c3ncccn3)CC2)c1, the inhibition was 4.22% (inactive).
For C=C(C)c1cccc(C(C)(C)NC(=O)NCCN(CC)CC)c1, the inhibition was 52.3% (active).
For CC(=O)N1CC(=O)N(CC(=O)Nc2ccc(Br)cc2)C1=S, the inhibition was 15.7% (inactive).
With Cc1ccc(S(=O)(=O)N(C)CC(=O)NCC(c2ccc(F)cc2)N2CCOCC2)cc1 (stereo not given) the inhibition was 4.43% (inactive).
For Cc1ccc(NC(=S)N2CCN(c3ncccn3)CC2)cc1C, the inhibition was 0.78% (inactive).
In the case of O=C(c1c(F)cccc1F)N1CCN(S(=O)(=O)c2ccc3c(c2)OCCO3)CC1, the inhibition is reported as 15.2% (inactive).
With O=C(c1ccc(Cl)nc1)N1CCN(S(=O)(=O)c2ccc3c(c2)OCCO3)CC1 the inhibition was 8.5% (inactive).
O=C(c1c(F)cccc1Cl)N1CCN(S(=O)(=O)c2ccc3c(c2)OCCCO3)CC1 was tested, and the inhibition was 32.7% (active).
In the case of Nc1nonc1-n1nnc(C(=O)N/N=C/c2ccc(Cl)cc2)c1-c1ccc2c(c1)OCO2, the inhibition is reported as 4.23% (inactive).
With CN(C)CCOC1c2ccccc2-c2ccccc21 the inhibition was 9.21% (inactive).
For Cc1ccccc1C(OCC(O)CN1CCCCC1CCO)c1ccccc1 (stereo not given), the inhibition was 1.17% (inactive).
For Cc1ccccc1C(OCCN(C)C)C1CCCCC1 (stereo not given), the inhibition was 98.7% (active).
For Cc1ccc(S(=O)(=O)N2CCN(C(=O)CCC(=O)NC3CCCc4ccccc43)CC2)cc1 (stereo not given), the inhibition was 1.42% (inactive).
For CCOc1ccc(C(=O)N(Cc2ccc(N(C)C)cc2)C2CCS(=O)(=O)C2)cc1 (stereo not given), the inhibition was -0.33% (inactive).
With C=CCNC(=O)c1ccccc1SCc1c(C)noc1C the inhibition was -3.18% (inactive).
For Cc1noc(C)c1CSCC(=O)Nc1nc2ccc(Oc3ccccc3)cc2s1, the inhibition was -2.14% (inactive).
In the case of Cc1noc(C)c1CSc1nnc2ccc3ccccc3n12, the inhibition is reported as 31.2% (active).
CC(C)(C)c1cnnn1-c1ccc([N+](=O)[O-])cc1 was tested, and the inhibition was -0.77% (inactive).
CC1(C)C=C2[C@H]3CC[C@@H]4[C@@]5(C)CCC(=O)C(C)(C)[C@@H]5CC[C@@]4(C)[C@]3(C)CC[C@@]2(C(=O)O)CC1 was tested, and the inhibition was 0.2% (inactive).
COc1cc2c(cc1OC)C(C(=O)Nc1cc(C)c(OC)c(C)c1)CC(=O)N2 (stereo not given) was tested, and the inhibition was -6.29% (inactive).
In the case of CC(=O)Nc1ccc(N2C(=O)CCC2=O)cc1C, the inhibition is reported as 0.14% (inactive).
With O=C(CN1CCCCC1)N1c2ccccc2Sc2ccc(C(F)(F)F)cc21 the inhibition was 98.8% (active).
O=C(CN1CCCCCC1)N1c2ccccc2Sc2ccc(C(F)(F)F)cc21 was tested, and the inhibition was 98.4% (active).
O=C(CN1CCCCCC1)Nc1ccc(Cl)cc1F was tested, and the inhibition was 7.56% (inactive).
With O=C(CN1C(=O)/C(=C\c2ccc(C(F)(F)F)cc2)Sc2ccccc21)NCc1ccco1 the inhibition was 18.4% (inactive).
With O=C(CSc1nc2ccccc2o1)N1c2ccccc2Sc2ccc(Cl)cc21 the inhibition was -5.39% (inactive).
CCC(=O)Nc1cc(C(F)(F)F)ccc1N1CCCC1 was tested, and the inhibition was 4.4% (inactive).
N#CCc1ccc(NC(=O)c2ccccc2C(=O)Nc2ccc(CC#N)cc2)cc1 was tested, and the inhibition was 2.31% (inactive).
For CC(=O)OCCC(C)C, the inhibition was 6.5% (inactive).
For CCN(CC)c1ccc(NC(=O)CN2CCN(c3ccccn3)CC2)cc1, the inhibition was 1.09% (inactive).
CCOC(=O)C(CO)NC(=O)C1(NC(C)=O)CCCC1 (stereo not given) was tested, and the inhibition was 5.55% (inactive).
In the case of CCCc1cc(C(=O)N2CCCC(CO)(CCCc3ccccc3)C2)n(C)n1 (stereo not given), the inhibition is reported as 17% (inactive).
CCN(C(=O)CSc1nc2ccccc2n1CC)C1CCS(=O)(=O)C1 (stereo not given) was tested, and the inhibition was -0.58% (inactive).
For COc1ccc(CN(C)C(=O)Cc2c[nH]c3ccccc23)c(OC)c1OC, the inhibition was 1.21% (inactive).
For C#CCO[C@@H]1C[C@H](n2cnc3c(=O)[nH]c(NC(=O)C(C)C)nc32)O[C@@H]1CO, the inhibition was 9.77% (inactive).
In the case of Cn1cccc1C(=O)N1CCc2ccccc2C1, the inhibition is reported as -2.44% (inactive).
O=C(O)c1n[nH]nc1-c1ccccc1 was tested, and the inhibition was -3.66% (inactive).
In the case of O=C(CCl)Nc1ccc(Sc2ccc(NC(=O)CCl)cc2)cc1, the inhibition is reported as 2.24% (inactive).
CC(C)c1ccc(NC(=O)COC(=O)c2ccc(CN3CCCC3=O)cc2)cc1 was tested, and the inhibition was 11.4% (inactive).
For CN(CC#CCC(c1ccccc1)c1ccccc1)C(C)(C)C, the inhibition was 56.4% (active).
COC(=O)c1ccccc1NC(=O)CN(Cc1ccc(Cl)cc1)S(C)(=O)=O was tested, and the inhibition was 5.2% (inactive).
With O=C(CC(O)(C(F)(F)F)C(F)(F)F)Nc1ccc(Cl)c(Cl)c1 the inhibition was 17.8% (inactive).
CCN1C(=O)CS/C1=N\c1nccs1 was tested, and the inhibition was -0.1% (inactive).
COc1ccc(OCCNS(=O)(=O)Cc2ccccc2)cc1 was tested, and the inhibition was 4.63% (inactive).
With O=C(c1ccc2c(c1)C(=O)N(Cc1ccncc1)C2=O)N1CCN(S(=O)(=O)c2ccc(OC(F)(F)F)cc2)CC1 the inhibition was 11.6% (inactive).
In the case of CN(C)C(=O)c1ccc(NC(=O)c2ccccc2-c2ccccc2)cc1, the inhibition is reported as 12.5% (inactive).
With O=C(Cc1ccc(Cl)c(Cl)c1)Nc1ccc(SC(F)F)cc1 the inhibition was 33.6% (active).
In the case of OC[C@@H]1CN(Cc2ccc3c(c2)OCO3)C[C@H](n2cnc3c(NCc4ccco4)ncnc32)O1, the inhibition is reported as -1.64% (inactive).
In the case of CCN(CC(=O)Nc1ccccc1C(=O)NC1CC1)Cc1cccs1, the inhibition is reported as -5.91% (inactive).
For Cc1cc(Br)ccc1NC(=O)c1sc2ncn(CC(=O)N3CCN(c4ccccn4)CC3)c(=O)c2c1C, the inhibition was -9.8% (inactive).
For CCCCCCCCn1c2c(c(=N)c3c1CCC3)CCCC2, the inhibition was 32.9% (active).
For CC(Sc1nnc(CNC(=O)c2ccccc2F)n1C)C(=O)Nc1nccs1 (stereo not given), the inhibition was 5.11% (inactive).
CC(=O)N1CCN(Cc2cc(=O)oc3cc(C)ccc23)CC1 was tested, and the inhibition was -1.45% (inactive).
For CC(=O)N1CCC(N(C(=O)Nc2ccc(Cl)cc2)C(C)C)CC1, the inhibition was 12.4% (inactive).
For NC1=NC(=O)S/C1=C\c1ccc(O)cc1, the inhibition was -0.48% (inactive).
c1cc(-n2cnnn2)ccc1NC1=NCCC1 was tested, and the inhibition was -8.17% (inactive).
COc1ccc(Cn2cc(CN3CCS(=O)(=O)N(Cc4ccc(-c5cccc(Cl)c5)cc4)C(C)C3=O)nn2)cc1 (stereo not given) was tested, and the inhibition was -2.91% (inactive).
For CCOc1ccc(NC(=O)CSc2nc3ccccc3c(=O)n2Cc2cccs2)cc1, the inhibition was 8.62% (inactive).
With COc1cccc(OC)c1C(=O)Nc1c(C(=O)N2CCN(c3ccccn3)CC2)oc2ccccc12 the inhibition was 9.59% (inactive).
With CN1CCN(C(=O)C2=C[C@H](c3ccc4c(c3)OCO4)C[C@H](OCc3ccc(CO)cc3)O2)CC1 the inhibition was 3.48% (inactive).
In the case of CC(NC(=O)C(=O)Nc1nccs1)c1ccccc1 (stereo not given), the inhibition is reported as 30.9% (active).
With Cc1ccc(NC(=O)c2sccc2C)cc1[N+](=O)[O-] the inhibition was 10.3% (inactive).
With O=C(COC(=O)c1cc(-c2cccs2)nn1-c1ccccc1)Nc1cc([N+](=O)[O-])ccc1Cl the inhibition was 1.74% (inactive).
For COc1ccc(OCCCCN2CCC(C)CC2)cc1, the inhibition was 5.32% (inactive).
CCOc1ccc(Br)cc1CSC(=N)N was tested, and the inhibition was 30.2% (active).
N#Cc1c(-c2ccccc2)c(-c2ccccc2)n[nH]c1=O was tested, and the inhibition was 31.9% (active).
COc1ccc(-c2cc(C(=O)N(C)Cc3ccc(OC)c(OC)c3OC)c3ccccc3n2)cc1OC was tested, and the inhibition was 29.8% (active).
In the case of Cc1ccc(NC(=O)c2cc([N+](=O)[O-])ccc2Cl)c(O)c1, the inhibition is reported as 1.06% (inactive).
With c1ccc2c(c1)OCC(CNc1ncnc3nc[nH]c13)O2 (stereo not given) the inhibition was 46.2% (active).
